Experimental data reported in the supplement of paper PMC6555819.

Key:
Assay in all cases: PBM binding z-score (relative to random genomic background probes); higher = stronger binding; sequences stand for … in GC…GCGATTGACAGCGTAGAATGAAGG
[1] = system: FXR:RXRa (NR concentration 270 nM, RXRa partner concentration 90 nM)
Summary of the method: (§1)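 Custom Agilent 4×180K protein-binding microarrays carried double-stranded probes. Their 34-nt variable regions held direct-repeat seeds, single-nucleotide variants, half-site ablations and random human genomic background sequences. Arrays were incubated 1 h with ligand-free nuclear receptor dimers in PBS pH 7.4, 2% milk, 0.02% Triton X-100, 1 mM DTT, 0.2 mg/mL BSA and 0.4 mg/ml salmon testes DNA. Antibodies against each partner (one per run) detected binding, and scanned fluorescence was regression-normalized. Binding z-scores use random background probes as reference.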

[2] = system: LXRa:RXRa (NR concentration 270 nM, RXRa partner concentration 90 nM)
Summary of the method: as §1

[3] = system: LXRa homodimer (NR concentration 270 nM)
Summary of the method: as §1

[4] = system: LXRb:RXRa (NR concentration 270 nM, RXRa partner concentration 90 nM)
Summary of the method: as §1

[5] = system: LXRb homodimer (NR concentration 270 nM)
Summary of the method: as §1

[6] = system: PPARa:RXRa (NR concentration 270 nM, RXRa partner concentration 90 nM)
Summary of the method: as §1

[7] = system: PPARg:RXRa (NR concentration 180 nM, RXRa partner concentration 90 nM)
Summary of the method: as §1

[8] = system: PPARg:RXRa 270nM:90nM, anti-RXR (NR concentration 270 nM, RXRa partner concentration 90 nM)
Summary of the method: as §1

[9] = system: PPARg:RXRa 30nM:10nM, anti-RXR (NR concentration 30 nM, RXRa partner concentration 10 nM)
Summary of the method: as §1

[10] = system: PPARg:RXRa 90nM:30nM, anti-RXR (NR concentration 90 nM, RXRa partner concentration 30 nM)
Summary of the method: as §1

[11] = system: PPARg:RXRa DBDmut IVT, anti-RXR (DBD mutation: RXRa K156A/R161A, NR concentration 270 nM, RXRa partner concentration 90 nM)
Summary of the method: as §1

[12] = system: PPARg:RXRa IVT, anti-PPARg (NR concentration 270 nM, RXRa partner concentration 90 nM)
Summary of the method: as §1

[13] = system: PPARg DBDmut:RXRa IVT, anti-PPARg (DBD mutation: PPARg1 K132A/R137A, NR concentration 270 nM, RXRa partner concentration 90 nM)
Summary of the method: as §1

[14] = system: PPARg DBDmut IVT, anti-PPARg (DBD mutation: PPARg1 K132A/R137A, NR concentration 270 nM)
Summary of the method: as §1

[15] = system: PPARg homodimer (NR concentration 180 nM)
Summary of the method: as §1

[16] = system: PXR:RXRa (NR concentration 270 nM, RXRa partner concentration 90 nM)
Summary of the method: as §1

[17] = system: PXR homodimer (NR concentration 270 nM)
Summary of the method: as §1

[18] = system: RARa:RXR (NR concentration 270 nM, RXRa partner concentration 90 nM)
Summary of the method: as §1

[19] = system: RARa homodimer (NR concentration 270 nM)
Summary of the method: as §1

[20] = system: RARb:RXRa (NR concentration 270 nM, RXRa partner concentration 90 nM)
Summary of the method: as §1

| Sequence | PBM binding z-score [1] | PBM binding z-score [2] | PBM binding z-score [3] | PBM binding z-score [4] | PBM binding z-score [5] | PBM binding z-score [6] | PBM binding z-score [7] | PBM binding z-score [8] | PBM binding z-score [9] | PBM binding z-score [10] | PBM binding z-score [11] | PBM binding z-score [12] | PBM binding z-score [13] | PBM binding z-score [14] | PBM binding z-score [15] | PBM binding z-score [16] | PBM binding z-score [17] | PBM binding z-score [18] | PBM binding z-score [19] | PBM binding z-score [20] |
| --- | --- | --- | --- | --- | --- | --- | --- | --- | --- | --- | --- | --- | --- | --- | --- | --- | --- | --- | --- | --- |
| TCATATAGTTAAAAGGTGAAAGTCGGTGTGGTAA | 1.74 | 1.98 | 0.272 | 1.98 | 0.21 | 3.42 | 3.17 | 5.23 | 5.04 | 5.39 | 3.12 | 2.36 | 1.13 | 0.7 | 2.01 | 1.38 | 0.951 | 2.72 | 2.03 | 2.02 |
| CGTCAAAGTTCAAGGTAGCGTAACAGAAAGCAGC | 5.54 | 5.8 | 2.95 | 3.18 | 0.738 | 4.56 | 3.8 | 5.04 | 2.26 | 3.89 | 0.367 | 1.36 | -0.0381 | 0.0782 | 3.03 | 3.84 | 2.73 | 3.35 | 0.828 | 5.01 |
| TCTTGTAGCTCAAAGGTTAAGAAAGCCGAAGCCT | 0.766 | 1.08 | -0.349 | 1.32 | -0.747 | 3.36 | 4.77 | 6.09 | 4.64 | 6.1 | 1.21 | 1.99 | 0.0313 | -0.321 | 0.397 | 1.27 | -0.227 | 1.83 | -0.437 | 1.61 |
| TCTAGTCGGTCACGGAGGTCACACACGACGGGTA | 4.64 | 4.8 | 4.58 | 3.54 | 0.882 | 4.58 | 5.07 | 4.97 | 3.86 | 4.54 | 4.17 | 5.71 | 2.36 | 0.492 | 3.93 | 4.93 | 2.24 | 5.02 | 1.39 | 4.56 |
| AGAATGAGGTTACAAAAGATCAGGGAAACGCTTG | 1.59 | 6.22 | -0.11 | 3.07 | 0.0675 | 3.05 | 2.31 | 2.26 | 0.772 | 1.54 | 3.87 | 3.13 | 1.47 | 0.745 | 0.909 | 1.23 | 0.246 | 1.88 | -0.148 | 1.81 |
| CCGACTGCGGCATAAGGTTACCATAAGCCAGCCC | 0.434 | 1.84 | -0.038 | 0.877 | -0.74 | 0.702 | 0.575 | 0.243 | -0.468 | -0.29 | -0.303 | -0.677 | -0.568 | -0.753 | 0.108 | 0.121 | -0.316 | 0.892 | 0.0382 | 0.791 |
| TAGCCTAGGTCGTGCGGGCCAGTATAGTGTCGGC | -0.111 | -0.0321 | -0.956 | -0.439 | -0.768 | 0.275 | -0.525 | -0.186 | -0.812 | -0.477 | -0.622 | 0.425 | -0.497 | -1.13 | -1.3 | -0.419 | -0.881 | -0.166 | -1.19 | 0.97 |
| TCATGTAGGTAAAGGTGAAAGTCGAACGATATGA | 1.05 | 1.11 | -0.13 | 1.23 | -0.337 | 3.46 | 4.4 | 4.72 | 4.32 | 4.81 | 4.4 | 4.97 | 1.57 | 1.56 | 0.969 | 0.939 | 0.207 | 1.53 | 0.733 | 2.05 |
| CCGACTGGGGCAATGGTTACCATACTCAGTACGA | -0.281 | -0.63 | -0.543 | -0.411 | -1.1 | 0.901 | 2.88 | 3.63 | 1.72 | 3.63 | 3.21 | 3.14 | -0.545 | -0.357 | 0.166 | -0.648 | -0.201 | -0.309 | -0.393 | 0.161 |
| AGACTGAGGTTAAGATCAGGGAAACAGAATACAT | 2.11 | 1.75 | -0.133 | 1.6 | -0.417 | 2.92 | 1.21 | 1.18 | 0.748 | 0.879 | 0.0393 | 0.554 | -0.0816 | -0.0692 | 0.531 | 0.903 | 0.258 | 1.84 | -0.0293 | 1.7 |
| TCATATAGGTAATACAGGTGAAAGGCGGCATCTA | 1.01 | 1.22 | 0.706 | 0.93 | 0.000841 | 2.25 | 2.3 | 3.69 | 4.62 | 4.1 | 4.33 | 3.42 | 1.73 | 1.03 | 1.29 | 1.04 | 0.592 | 1.33 | 1.69 | 0.697 |
| AATACAGGGTCACTAGGCCGGAGTAGGTACGAAT | 5.72 | 5.1 | 0.78 | 3.77 | 1.05 | 5.36 | 6.6 | 6.03 | 2.5 | 4.78 | 3.1 | 5.05 | 0.885 | 0.938 | 1.34 | 2.98 | 0.306 | 3.81 | -0.208 | 3.97 |
| CTCGAGAGGTCGTGCTCAGGTGAGTATACCAAAC | 3.66 | 2.94 | -0.247 | 3.32 | -0.109 | 4.28 | 1.58 | 2.21 | 0.228 | 1.11 | 0.51 | 1.53 | -0.297 | -0.226 | 0.544 | 3.09 | 0.214 | 3.6 | -0.876 | 2.79 |
| CGAACTAGGTCAAGGTCAGTGAATCTCCGCACGC | 4.73 | 3.81 | 1.23 | 2.95 | 0.0681 | 5.17 | 8.71 | 6.93 | 4.44 | 7.24 | 7.95 | 8.28 | 1.6 | 0.259 | 3.84 | 3.45 | 1.03 | 3.61 | 1.62 | 4.86 |
| CCTTACGTGTCACTCCAGGTTATAGCATCGGAGT | 1.96 | 5.55 | 2.04 | 1.89 | 1.05 | 0.862 | 0.466 | 0.288 | -0.302 | -0.0102 | 1.84 | 1.44 | 0.74 | 0.788 | 1.64 | 1.44 | 0.593 | 0.864 | 1.76 | 1.16 |
| CCGACTGGGGGAGAAAGGTTACCATACCATCCGG | 1.31 | 1.61 | 0.182 | 2.9 | 4.09 | 3.66 | 3.97 | 6.01 | 4.46 | 6.42 | 1.08 | 2.68 | 1.16 | 2.68 | 1.76 | 2 | 0.501 | 2.74 | 0.727 | 1.68 |
| TCTTGTAGATCAAGCCGGTTAAGAAAGCCTGAGT | 0.845 | 0.416 | -0.282 | 0.245 | -0.0874 | 0.538 | -0.597 | 1.31 | 2.88 | 1.97 | 1.95 | 0.218 | -0.157 | -0.013 | 0.0807 | 0.392 | 0.0295 | 0.402 | -0.0189 | 0.123 |
| ACTTACGGGTTAACGAGGTTATAGCACGCGTATA | 2.07 | 2.74 | 0.54 | 2.31 | 0.221 | 3.12 | 1.66 | 2.16 | 0.682 | 1.49 | 1.74 | 2.15 | 0.886 | 1.18 | 1.01 | 2.88 | 0.801 | 2.6 | 0.88 | 1.69 |
| TATACAGGGTCAAAGGCCAGCGTACGAATGTCGA | 7.47 | 6.28 | 2.26 | 4.8 | 2.36 | 6.28 | 8.39 | 7.25 | 5.73 | 7.51 | 2.18 | 4.79 | 2.29 | 0.981 | 3.54 | 4.34 | 0.322 | 6.38 | 1.26 | 4.46 |
